FMDV antiviral = antivirals against foot and mouth disease virus; FMDV antiviral cell-based qHTS; Potency, µM (doses to about 57.9 µM), without a hit: at the top dose activity change, negative = inhibition, hits mostly inhibitors; actives 1.2% (n = 410,000); calls by dose curve; tested in HEK293T cells; also: read-out not given here; potency is read from the fitted curve at half-maximal effect; nearly all actives have a fitted effect of over 45% in size
HCV inh = blocks hepatitis C virus | Huh7.5.1 HCVcc-Cre infection, luciferase reporter, 44 h | Potency, µM (top dose mostly 41.8 µM), for the others: at the highest dose activity change, negative = inhibition, actives largely listed as inhibitors | actives 3.4% (n = 340,000) | AID 651820; active = well fitted inhibition curve with a large enough effect; inconclusive = small, poorly fitted or top-dose-only effect, or another doubt; inactive = no such curve, though single readings can be large or run the other way; also: potency is read from the fitted curve at half-maximal effect
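Cells (1,000/well) were plated 4 h before compound, then infected with HCVcc-Cre virus (~0.5 moi). After 44 h further culture, infection was read as luciferase luminescence following a 15 min substrate incubation at room temperature.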
HCMV antiviral = human cytomegalovirus inhibition; HFF cells, HCMV-luciferase reporter, 72 h; active compounds read low; activity change, negative = inhibition, % at 57.5 µM; actives 4.5% (n = 410,000); AID 1259415; in the data active = activity change below about -60%; inconclusive = no clear call, values can overlap the other calls; inactive = above about -39%
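Compounds were evaluated in HFFs infected with an HCMV luciferase reporter virus (MOI 1 PFU/cell). Luciferase in lysates collected 72 h post infection served as the replication measure.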
LASV entry inh = inhibitors of Lassa virus binding or cell entry; Lassa virus pseudotype entry inhibition, cell reporter; Potency, µM (series often up to 37.9 µM), without a hit: top-dose activity change, negative = inhibition, most hits filed as inhibitors; actives 1.2% (n = 300,000); AID 540256; calls by dose curve; tested in HEK293 cells; also: potency is read from the fitted curve at half-maximal effect; nearly all actives have a fitted effect of over 50% in size
Marburg entry inh = Marburg virus entry inhibition; Marburg virus pseudotyped entry inhibition, cell reporter; Potency, µM (top dose mostly 37.8 µM), for the others: at the highest dose activity change, negative = inhibition, actives largely listed as inhibitors; actives 1.8% (n = 300,000); AID 540276; calls by dose curve; tested in HEK293 cells; also: potency is read from the fitted curve at half-maximal effect
* hit, by the source's call; ? = inconclusive; . = no result given; [ ] = remark or other dose. Compounds with a hit are over-represented: about 7.9% of the library has one in this group of screens. % is scaled to controls: 0 for no effect and ±100 for the full control effect.

SMILES | FMDV antiviral | HCV inh | HCMV antiviral | LASV entry inh | Marburg entry inh
O=C(C(c1ccccc1)c1ccccc1)N1CC[C@@]2(O)CCCC[C@H]2C1 | -12.0% | 24.8% | -6.6 | -16.2% | 5.62µM*
CC(=O)c1ccc(OCc2cc(C(=O)N3CCN(C4CCCC4)C(=O)C3)no2)cc1 | 31.7% | -16.4% | 59.0 | 3.16µM* | 2.7%
CCC(=O)N1CCc2cc(Br)cc(S(=O)(=O)N3CCCC(C(=O)NC(C)(C)C)C3)c21 (stereo not drawn) | 14.6% | -4.1% | -16.8 | 10.9% | ?
Cc1c(C(=O)NCC2(c3ccccc3)CCOCC2)cnn1-c1nccc(-c2ccco2)n1 | 42.2% | . | . | . | .
O=[N+]([O-])c1ccc(S(=O)(=O)CC(CN2CCOCC2)N2CCOCC2)cc1 (stereo not drawn) | 6.5% | 11.2µM* | -101.9* | ? | ?
CN(c1cccc(NC(=O)c2ccc(C(C)(C)C)cc2)c1)S(C)(=O)=O | ? | ? | -81.8* | ? | ?
COc1cc(SC)ccc1C(=O)Nc1cccc(C)n1 | -27.4% | 12.6µM* | 30.3 | 8.91µM* | 10µM*
Cn1c(COc2ccccc2Br)nc2ccccc21 | 54.5% | -21.6% | 66.6 | . | .
COc1ccc(-c2c(C)nn3c(N4CCC(C(=O)NCCN(C)C)CC4)cc(C)nc23)cc1OC | 19.8% | ? | 34.4 | 1.0% | 20.6µM*
N#Cc1cc([N+](=O)[O-])c2sc(C(N)=O)[n+]([O-])c2c1 | . | . | . | ? | -22.1%
Cc1ccc(NC(=O)c2nc[nH]c2C(=O)NCCCCCNC(=O)OC(C)(C)C)cc1 | ? | ? | -64.3* | . | .
CCCCCC(=O)Nc1ccc(C2C(=O)c3ccccc3C2=O)cc1 | 54.1% | 2.51µM* | 133.0 | . | .
CC(C)(C)C1CCc2nc(NC(=O)Cc3cn4ccsc4n3)sc2C1 (stereo not drawn) | 41.2% | 22.4µM* | 15.0 | -2.2% | -6.3%
O=C(CN1CCOCC1)Nc1ccc(Oc2ccccc2)cc1 | 19.8% | -6.4% | 13.2 | 14.4% | 3.6%
O=C(N/C=N/OCc1ccc(Cl)cc1Cl)NOCc1c(Cl)cccc1Cl | ? | ? | -31.7 | -11.6% | ?
COc1cc(NS(=O)(=O)c2ccc3c(c2)CC(=O)N3)cc(OC)c1OC | 26.7% | . | -1.6 | ? | 9.6%[46.1 µM]
Cc1cc(Cl)c2oc(C(=O)N3CCOCC3)c(C)c2c1 | 57.3% | . | 22.9 | . | .
C/C(=C\c1ccco1)CN1CCOc2ccc(C(C)(O)COc3ccccc3)cc2C1 (stereo not drawn) | -8.3% | . | . | . | .
C=CCn1cc(C(=O)NCc2ccc3c(c2)OCO3)c(=O)c2cc(S(=O)(=O)N(CC)CC)ccc21 | -14.6% | ? | -4.9 | 0.708µM* | ?
Cc1cc(NC(=O)c2ccc3c(c2)OCCO3)ccc1NC(=O)c1cc2ccccc2o1 | -26.9% | 11.2µM* | -7.5 | . | .
Cc1nn2c(=O)cc(COC(=O)c3cccc(NC(=O)CCc4ccccc4)c3)nc2s1 | 3.3% | . | 55.5 | 11.5%[46.1 µM] | .
CC(=O)N1CCc2c(sc3c2c(=O)n(CCc2ccccc2)c(=O)n3Cc2ccc(F)cc2)C1 | ? | . | -60.6* | . | ?
COc1ccc(S(N)(=O)=O)cc1C(=O)OCC(=O)N1c2ccccc2NC(=O)C1(C)C | 1.3% | -4.3% | -13.3 | -14.4% | 22.8%[46.1 µM]
COc1ccc(CNc2nc3ccccc3n2C)c(O)c1 | 11.4% | -2.1% | 85.0 | ? | 11.2µM*
CC(=O)Oc1c2c(c(CC=C(C)C)c3c1C(=O)C1=CC4CC5C(C)(C)OC(C/C=C(\C)C(=O)O)(C4=O)[C@]15O3)OC(C)(CCC=C(C)C)C=C2 (stereo partly drawn) | 3.98µM* | . | . | . | .
SMILES | FMDV antiviral | HCV inh | HCMV antiviral | LASV entry inh | Marburg entry inh
CON(C)C(=O)/C=C/[C@H](CC1CCCC1)NC(=O)C(F)(F)F | . | . | -9.6 | . | .
O=C(CCc1ccc(S(=O)(=O)N2CCOCC2)cc1)Nc1ccc(F)cc1[N+](=O)[O-] | -19.6% | -14.9% | -23.3 | -1.7% | 1.4%
NCCn1oc(=O)[nH]c1=O | 0.5% | . | . | . | .
CC(C)OCCCn1c(=O)c2ccccc2n2c(-c3ccc(F)cc3)nnc12 | -1.4% | . | -21.5 | 4.2%[46.1 µM] | -16.1%[46.1 µM]
N#CCCn1c(=O)c(-c2ccc(F)cc2)nc2cnc(N3CCNCC3)nc21 | -19.4% | . | . | . | .
N#C/C(=C\c1ccc(Oc2ccc(C(F)(F)F)cc2[N+](=O)[O-])cc1)c1nc2ccccc2[nH]1 | 25.1µM* | -12.0% | -32.7 | ? | ?
C/C(=N\OCc1ccc(C#N)cc1)c1ccccc1 | 87.4% | 2.8% | -12.8 | . | .
O=C(NN=C1CCCCCC1)NC1CCCCC1 | 74.5% | 10.4% | 4.1 | 3.2% | 23.3%
COc1cc(C(=O)N2CCCC(c3cc(C(=O)NCc4ccc(F)cc4)no3)C2)cc(OC)c1C (stereo not drawn) | -22.6% | . | -19.2 | . | .
CCNc1sc(C(=O)c2cccs2)c(N)c1C#N | 0.0% | 12.6µM* | -6.4 | -17.7% | ?
CC(=O)c1ccc(OCCCC(=O)NCCc2ccc(C(F)(F)F)cc2)cc1 | -11.1% | -12.0% | -37.2 | -2.5%[46.1 µM] | 0.4%[46.1 µM]
Cc1sc2ncn(CCC(=O)O)c(=O)c2c1C | -26.3% | 6.3% | 4.3 | -3.1% | 0.9%
CC(=O)CCc1ccc2oc(C(=O)O)c(C)c2c1 | -1.0% | 18.9% | 10.9 | 22.9% | 10.3%
O=C(CCn1c(=O)c2cccn2c2ccc(F)cc21)NCCc1ccccc1 | -17.8% | 10µM* | ? | 6.6%[46.1 µM] | .
CC(NC(=O)COc1ccccc1-c1ccccc1)c1ccccc1 (stereo not drawn) | ? | -7.9% | -69.1* | 17.8µM* | ?
O=C(Nc1ccccc1)C1=C[C@@H](C2CCCCC2)C[C@@H](OCCCCO)O1 | -3.3% | 0.316µM* | ? | . | .
O=C(CSc1nc2ccccc2o1)Nc1nc2c(s1)CCCC2 | ? | ? | -86.1* | . | .
Cc1cc(N(C)Cc2ccccc2)nc2cc(O)ccc12 | 14.8% | -25.3% | -36.5 | 15.0% | 5.9%
Cc1ccc(CNC(=O)c2ccc(N3CCC4(CC3)CC(c3cccc(Br)c3)=NO4)c([N+](=O)[O-])c2)cc1 | -16.4% | -17.8% | 7.2 | . | .
